In PubChem BioAssay (NCI) one finds growth data, which are given here for 9 compounds.

The panel holds about 83,000 compounds, 20% with a hit somewhere; the sample as a whole holds those more often.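 Percent growth is the endpoint: 0 to 100 indicates growth inhibition (40 means 60% inhibition), 0 means no net growth, and negative values indicate cell death.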 Values without a mark were called inactive. The source made the active and inactive calls. Rule for the calls: active = growth percent below 10; inactive = the rest.

Test systems include SR leukemia; OVCAR-8 ovarian; OVCAR-5 ovarian; OVCAR-4 ovarian; SK-OV-3 ovarian; IGROV1 ovarian; OVCAR-3 ovarian; HS 578T breast; NCI/ADR-RES ovarian; T-47D breast; BT-549 breast; MDA-MB-435 melanoma; SW-620 colon; MCF7 breast; HCT-116 colon; HCC-2998 colon; KM12 colon; RPMI-8226 leukemia.
What all share (test): NCI-60 one-dose screen, 48 h (100 = growth as untreated, 0 = no growth, -100 = all killed)
Common to all, as to settings: 10 µM unless noted

For `CCOC(=O)/C=C/C(=O)[C@H](CC(C)C)NC(=O)[C@H](Cc1ccccc1)NC(=O)OCc1ccccc1`, the growth in the test with SR leukemia was -8.81% (active); with OVCAR-8 ovarian, 72.8%; in the test on OVCAR-5 ovarian, 90.8%; in the test on OVCAR-4 ovarian, 91.9%; in the test on SK-OV-3 ovarian, 102%; in the test with IGROV1 ovarian, 75.6%. Further, the growth in the test with OVCAR-3 ovarian is 30%; in the test with HS 578T breast, 93.4%; with NCI/ADR-RES ovarian it was 89.6%; in the test with T-47D breast it was 8.32% (active); in the test with BT-549 breast, 69.2%; in the test on MDA-MB-435 melanoma it was 75.8%. Further, the growth in the test with SW-620 colon was 13.8%; in the test on MCF7 breast it was 19.7%; in the test with HCT-116 colon, 47.6%; with HCC-2998 colon, 99.2%; in the test on KM12 colon, 94.5%.

For `COc1cc2cc(COc3nccc(-c4ccc(Cl)cc4)n3)c(=O)[nH]c2cc1OC`, the growth was -28.4% (active) in the test on RPMI-8226 leukemia; 81.3% in the test on OVCAR-8 ovarian; 96.7% with OVCAR-5 ovarian; 82.5% in the test with OVCAR-4 ovarian; 89.9% in the test with SK-OV-3 ovarian; 79.6% in the test on IGROV1 ovarian. Besides, the growth is 90.4% in the test with OVCAR-3 ovarian; 67.3% in the test on HS 578T breast; 84.2% in the test on NCI/ADR-RES ovarian; 85.5% in the test on T-47D breast; 86.4% with BT-549 breast; 65.6% with MDA-MB-435 melanoma. The growth with SW-620 colon was 36.5%; in the test on MCF7 breast, 46.3%; in the test with HCT-116 colon, 53.4%; with HCC-2998 colon, 11.7%; in the test on KM12 colon, 76.2%.

On to `CCOC(=O)c1c2c(n3ccc(NC(=O)CCN(CC)CC)cc13)C(=O)c1ncccc1C2=O`, for which the growth was -2.86% (active) with SR leukemia; 57.4% in the test with OVCAR-8 ovarian; 90.5% with OVCAR-5 ovarian; 63.8% in the test on OVCAR-4 ovarian; 36.2% with SK-OV-3 ovarian; 47.3% in the test on IGROV1 ovarian. Besides, the growth in the test with OVCAR-3 ovarian is 74.7%; in the test on HS 578T breast, 60.8%; in the test with NCI/ADR-RES ovarian, 60.2%; in the test with T-47D breast, 55.9%; in the test on MDA-MB-435 melanoma, 32.7%; with SW-620 colon, 49.3%. Further, the figures for the growth in the test on MCF7 breast, in the test on HCT-116 colon and in the test on HCC-2998 colon were -8.59% (active), 49.3% and 83.1%, respectively.

Regarding `O=C(COCc1c(-c2ccccc2)no[n+]1[O-])Nc1ccc(C(=O)/C=C/c2ccc3c(c2)OCO3)cc1`, the growth with RPMI-8226 leukemia was 74.2%; in the test with OVCAR-8 ovarian, 87.5%; with OVCAR-5 ovarian, 99.4%; with OVCAR-4 ovarian, 114%; in the test with SK-OV-3 ovarian, 112%; in the test with IGROV1 ovarian, 95.2%. Further, the growth was 113% in the test with OVCAR-3 ovarian; 101% in the test on HS 578T breast; 106% in the test with NCI/ADR-RES ovarian; 94.1% in the test with T-47D breast; 96% in the test with BT-549 breast; 95.3% in the test on MDA-MB-435 melanoma. Also, the growth is 105% in the test with SW-620 colon; 92.2% with MCF7 breast; 73.1% with HCT-116 colon; 102% with HCC-2998 colon; 104% with KM12 colon.

For `COC(=O)[C@H](C(C)C)n1c(=O)c2cc(OC)c(OC)cc2c2cnc3[nH]ccc3c21`, the growth with RPMI-8226 leukemia was 55%; with OVCAR-8 ovarian, 65.1%; with OVCAR-5 ovarian, 39.9%; in the test on OVCAR-4 ovarian it was 85%; in the test on SK-OV-3 ovarian, 26.5%; in the test with IGROV1 ovarian, 3.08% (active). Moreover, the growth is 48.8% in the test on OVCAR-3 ovarian; 12.6% with HS 578T breast; 56.4% with NCI/ADR-RES ovarian; 14.8% in the test on T-47D breast; 21.2% with BT-549 breast; 75.1% with MDA-MB-435 melanoma. In addition, the growth in the test with SW-620 colon is 61.8%; in the test with MCF7 breast, 26.2%; in the test with HCT-116 colon, 41.4%; in the test on HCC-2998 colon, 62%; in the test on KM12 colon, 18.4%.

Take `COc1ccc2nc3cc(Cl)ccc3c(N3CCN(c4ccnc(N5CCOCC5)n4)CC3)c2c1`: the growth in the test with RPMI-8226 leukemia was 11.3%; with OVCAR-8 ovarian, 59.2%; in the test with OVCAR-5 ovarian, 83.8%; in the test on OVCAR-4 ovarian it was 55.6%; in the test on SK-OV-3 ovarian, 85.5%; in the test with IGROV1 ovarian, 77.8%. For the same compound, the growth is 4.76% (active) with OVCAR-3 ovarian; 99.2% in the test with HS 578T breast; 73.2% in the test on NCI/ADR-RES ovarian; -37.9% (active) in the test with T-47D breast; 93.1% in the test on BT-549 breast; 57% in the test on MDA-MB-435 melanoma. Also, the growth with SW-620 colon was 3.94% (active); in the test on MCF7 breast it was -82% (active); in the test with HCT-116 colon, 1.63% (active); in the test on HCC-2998 colon, 12.9%; with KM12 colon it was 53.2%.

For `CC[C@H](Nc1nc(N)nc(C)c1C#N)c1nc2cccc(NCc3ccc(C(=O)NO)cc3)c2c(=O)n1-c1ccccc1`, the growth in the test with RPMI-8226 leukemia was 4.78% (active); in the test on OVCAR-8 ovarian, -25.7% (active); in the test on OVCAR-5 ovarian it was 16.8%; in the test with OVCAR-4 ovarian, 15.5%; in the test with SK-OV-3 ovarian, -12% (active); in the test with IGROV1 ovarian, -50.5% (active). The growth in the test with OVCAR-3 ovarian is 0.5% (active); in the test on HS 578T breast it was -8.46% (active); with NCI/ADR-RES ovarian it was 74.7%; in the test on T-47D breast, -8.21% (active); in the test on BT-549 breast it was 20.9%; in the test on MDA-MB-435 melanoma, -1.57% (active). Also, the growth in the test with SW-620 colon was -16.4% (active); in the test on MCF7 breast, 5.7% (active); with HCT-116 colon it was -50.5% (active); with HCC-2998 colon, 28.3%; in the test on KM12 colon, 0.659% (active).

Take `O=C(Nc1ccc(Nc2cc(Nc3ccccc3)ncn2)cc1)Nc1cc(C(F)(F)F)ccc1F`: the growth is 42% in the test on SR leukemia; 78.1% in the test on OVCAR-5 ovarian; 71.2% with OVCAR-4 ovarian; 101% in the test with SK-OV-3 ovarian; 90.3% in the test on IGROV1 ovarian; 88.5% with OVCAR-3 ovarian. Further, the growth in the test with HS 578T breast is 78.9%; in the test with NCI/ADR-RES ovarian it was 81.1%; in the test on T-47D breast, 24.1%; with BT-549 breast, 85.3%; in the test with MDA-MB-435 melanoma it was 75.8%; in the test with SW-620 colon, 120%. Moreover, the growth is 51.6% in the test on MCF7 breast, 63.7% with HCT-116 colon, 93.7% with HCC-2998 colon and 23.3% with KM12 colon.

On to `CC[C@]12C=CCN3CC[C@@]4(c5ccc(OC)cc5N(C)[C@H]4[C@@](O)(C(=O)OC)[C@@H]1OC(=O)CCC(=O)N[C@@H](Cc1c[nH]c4ccccc14)C(=O)OC)[C@@H]32`, for which the growth was -43.1% (active) in the test on SR leukemia; 93.9% in the test with OVCAR-8 ovarian; 90.8% with OVCAR-5 ovarian; 89.9% in the test with OVCAR-4 ovarian; 100% in the test with SK-OV-3 ovarian; 101% in the test on IGROV1 ovarian. Further, the growth was 86.4% in the test on OVCAR-3 ovarian; 79.4% in the test on HS 578T breast; 105% in the test with NCI/ADR-RES ovarian; 67.8% with T-47D breast; 95.3% in the test with MDA-MB-435 melanoma; 96.4% in the test with SW-620 colon. For the same compound, the growth in the test on MCF7 breast was 90%; in the test on HCT-116 colon, 100%; in the test on HCC-2998 colon it was 70.6%; in the test with KM12 colon it was 106%.
